# The campaign covered roughly 300,000 compounds. About 37,000 (12%) were called active. What follows is part of a selection rich in actives, with near analogues and random picks from the rest. Values without a mark were called inactive. Rule as the data show it: active = max response mostly above about 13% (no sharp cut-off); inactive = mostly below about 14%.
# Assay: Cycloheximide Counterscreen for Small Molecule Inhibitors of Shiga Toxin; also: read at 38.3 µM for the half of the compounds with a filed dose; 0% is about no effect
# Conditions: cell reporter, cycloheximide protein synthesis inhibition counterscreen; hits give high values
row,Structure (SMILES),max response
1,COC(=O)c1ccc(-n2cnc3ccccc32)nc1,24.9% (active)
2,Cc1cc(C)c2nc(N(CCN(C)C)C(=O)/C=C/c3cccs3)sc2c1,-3.7%
3,CCOc1ccc(NC(=O)[C@H](C)NC(=O)C2CC(=O)N(c3ccc(OC)cc3)C2)cc1 (stereo partly specified),4.95%
4,COc1ccc(C2/C(=C(/O)c3ccccc3)C(=O)C(=O)N2C)c(OC)c1 (stereo unspecified),5.88%
5,Cc1cc(C)cc(NC(=O)CCN2C(=O)c3ccccc3C2=O)c1,7.24%
6,C=C(Br)Cn1c(CCCC)nc2ccccc21,3.99%
7,Cc1cnc(C)c(N2CCN(C(=O)C3CCC(=O)N(CCc4cccc(F)c4)C3)CC2)n1 (stereo unspecified),-0.816%
8,CC(OC(=O)c1ccc2noc(-c3ccccc3)c2c1)C(N)=O (stereo unspecified),2.78%
9,O=C(Nc1ccc(S(=O)(=O)NCC2CCCO2)cc1)c1ccc(F)cc1 (stereo unspecified),-1.11%
10,O=C(CSC(=S)N1CCOCC1)c1ccccc1,19% (active)
11,Cc1nn(-c2ccccc2)c(CC(C)(C)C(=O)O)c1C(=O)O,-4%
12,CCOC(=O)CSc1nnc(NC(=O)c2cccc(S(=O)(=O)N3CCCC3)c2)s1,-1.74%
13,Cn1cc([N+](=O)[O-])c(C(=O)Nc2ccc3c(c2)OCCO3)n1,26.5% (active)
14,Cc1ccc(S(=O)(=O)N(CC(=O)NN=C2CCN(C)CC2)c2ccc(F)cc2)cc1,-0.935%
15,COc1cccc(NC(=O)Nc2nnc(N3CCCCC3C)s2)c1 (stereo unspecified),43.6% (active)
16,CC(C)C(=O)N1CC(=O)Nc2ccc(F)cc2C1c1ccc(F)cc1 (stereo unspecified),0.988%
17,Cc1ccc(C(=O)OCC(=O)NC(=O)Cc2ccccc2)c(O)c1,4.77%
18,O=C(Cn1cnc2ccccc2c1=O)Nc1cccc(S(=O)(=O)N2CCCCC2)c1,7.05%
19,COC(=O)c1ccc(CNC(=O)C2CCC(=O)N(Cc3cccc(F)c3)C2)cc1 (stereo unspecified),0.912%
20,CC(O)c1cccc(NC(=O)Cc2cccc3ccccc23)c1 (stereo unspecified),-1.49%
21,N#Cc1nc(Cc2cccc3ccccc23)oc1NCc1ccc2c(c1)OCO2,-2.28%
22,CC(=O)N1c2ccc(S(=O)(=O)N(C)CC(=O)N(C)Cc3ccccc3)cc2CC1C (stereo unspecified),-2.22%

row,Structure (SMILES),max response
1,COc1ccc(S(=O)(=O)NCC(=O)NC2CC2)cc1OC,-2.51%
2,COc1ccc(OC)c(C(O)c2nc3ccccc3n2C)c1 (stereo unspecified),-2.03%
3,O=C(O)CCC(=O)O,7.04%
4,CC1CCN(S(=O)(=O)c2nnc(NC(=O)COc3ccccc3F)s2)CC1,-2.77%
5,CC(C)c1nnc(NC(=O)CCC(=O)N2CCN(c3cccc(Cl)c3)CC2)s1,4.84%
6,CCSc1nc(C)c(CCOc2cccc(C)c2)c(=O)[nH]1,1.14%
7,Cc1cc(C(=O)N/N=C/c2cc([N+](=O)[O-])cc(C)c2O)n[nH]1,4.92%
8,CCc1c(C)nc(SCC(=O)NC2CCCC2)[nH]c1=O,4.69%
9,COC(=O)c1ccccc1NC(=O)c1ccccc1NS(C)(=O)=O,-1.19%
10,CCOC(=O)c1sc(NC(=O)CSc2nc3c(c(=O)n2-c2ccccc2)SCC3)c(C(=O)OCC)c1C,-2.16%
11,CN(C)c1ccc(N/C=C/C(=O)C(F)(F)F)cc1,55.6% (active)
12,C=CCn1c(SCc2c(C)noc2C)nc2sc3c(c2c1=O)CCC(C)C3 (stereo unspecified),-3.64%
13,Cc1ccc(C(=O)N/C(=C/C=C/c2ccccc2)C(=O)NCc2ccco2)cc1,13.9% (active)
14,COc1ccc(N(C(=O)c2cccnc2)S(=O)(=O)c2ccc(OC)c(OC)c2)cc1,1.15%
15,CC(C)CC(COCc1ccc(Cl)cc1)N1CCN(C(=O)c2ccc(C(F)(F)F)cc2)CCC1=O (stereo unspecified),-2.17%
16,COc1ccccc1NC(=S)N1CCN(C(c2ccccc2)c2ccccc2)CC1,-1.77%
17,N/C(=N\OC(=O)Cc1ccc([N+](=O)[O-])cc1)c1ccccn1,61.5% (active)
18,N/C(=N\OC(=O)Nc1ccc(Cl)c(Cl)c1)c1ncc(C(F)(F)F)cc1Cl,-4.62%
19,Cc1ccc2nc(Nc3ccccc3)cc(C)c2c1,51.1% (active)
20,COc1ccc(NC(=O)COc2ccc(C(=O)c3ccc(F)cc3)cc2)cc1S(N)(=O)=O,-1.97%
21,O=C(O)CCCn1c(=O)c2cccn2c2ccc(F)cc21,-0.924%
22,CCc1cccc(CC)c1NC(=S)Nc1ccc2cn[nH]c2c1,-0.951%

row,Structure (SMILES),max response
1,C[C@H](NC(=O)C1CC(=O)N(c2ccc3c(c2)OCO3)C1)C(=O)NCc1ccco1 (stereo partly specified),1.48%
2,Cc1ccccc1CN1CCNC(=O)C1CC(=O)NCCC1=CCCCC1 (stereo unspecified),-4.14%
3,O=C1c2ccccc2C(=O)N1CCOc1ccc(F)cc1,34.9% (active)
4,Cc1nn(C)cc1C(=O)Nc1ccccc1Br,9.35%
5,COC(=O)c1ccc(NC(=O)CSc2nc(N)c(NC(=O)c3ccc(Br)o3)c(=O)[nH]2)cc1,9.86%
6,Cc1ccc2c(c1)C(c1ccccc1)N(C(=O)c1ccc(F)cc1)CC(=O)N2 (stereo unspecified),-3.35%
7,NC(=O)c1ccc(NC(=O)COC(=O)C(Cc2ccccc2)NC(=O)c2ccccc2)cc1 (stereo unspecified),-2.16%
8,Cc1nn(CC(=O)N/N=C/c2ccc(F)cc2)c(C)c1[N+](=O)[O-],-2.9%
9,N=C1C(c2nc3ccccc3s2)=C(O)CN1NC(=O)c1ccc([N+](=O)[O-])cc1,38.2% (active)
10,O=C(CN1CCCCCC1)Nc1ccc(Cl)cc1F,8.65%
11,O=C(CN(C(=O)CCC(=O)Nc1nccs1)c1ccc(F)cc1)NCc1ccc2c(c1)OCO2,-6.07%
12,Cc1nc(COc2cc3oc(=O)cc(C)c3cc2Cl)cs1,5.56%
13,COc1ccc(NC(=O)c2cc(-c3cc(OC)c(OC)c(OC)c3)nc3ccccc23)c(OC)c1,-6.98%
14,CC(=O)c1sc(N/N=C/c2ccc(C(C)C)cc2)nc1C,43% (active)
15,Cn1c(SCC(=O)c2ccc(F)cc2)nnc1-c1ccccn1,6.35%
16,COc1ccc(-n2nnnc2-c2nc3ccccc3s2)cc1,40.1% (active)
17,O=C(NCC1CCC(C(=O)O)CC1)OCc1ccccc1 (stereo unspecified),-2.25%
18,O=C(CCS(=O)(=O)c1cccc2nsnc12)N1CCN(c2ccccc2F)CC1,6.58%
19,Nc1ccccc1SCc1cc([N+](=O)[O-])cc2c1OCOC2,24.7% (active)
20,Cc1ccnc(NC(=O)C2CCN(S(=O)(=O)c3c(C)c(C)cc(C)c3C)CC2)c1,13.3% (active)
21,CCOC(=O)c1ccc(NC(=S)N2CCCC2)cc1,9.83%
22,Cc1ccccc1OCC(=O)NCC(=O)OCC(=O)c1ccc2ccccc2c1,1.31%

# Source: PubChem BioAssay AID2314 (National Center for Advancing Translational Sciences (NCATS), 2010)
